Screens as filed in PubChem BioAssay.
The sample as a whole holds a higher share of hits than the screen did.
KDM5B inhibitor: Primary screen for KDM5B Histone Demethylases FDH-coupled qHTS | 2.6% of 220,000 active | Potency, µM (top dose mostly 57.7 µM), actives largely listed as inhibitors | KDM5B demethylase, FDH-coupled NADH fluorescence (FDH is formaldehyde dehydrogenase); active means well fitted inhibition curve with a large enough effect; further: 0% is about no effect; nearly all actives have a fitted effect of over 70% in size
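Inhibition is measured as reduced NADH fluorescence generation from FDH coupling to formaldehyde release. Truncated KDM5BΔAP at 200 nM final acts on H3K4me3 peptide (12.5 µM in substrate mix) in pH 7.5 HEPES buffer with Tween-20, 30 min, room temperature.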
The depositor's hits bear a star; i = inactive. Potency means the concentration at half of the fitted maximal effect.

SMILES | KDM5B inhibitor
CCc1ccc(CNC(=O)Cn2nc(C)c3sc(C(C)C)nc3c2=O)cc1 | i
O=C(Cc1ccc(F)cc1)N1CCCCC12Cc1ccccc1NC2=O (stereo not given) | i
O[C@H]1[C@H](NCC2CCCCC2)[C@H]2CO[C@H](O2)[C@@H]1N1CCC(Cc2ccccc2)CC1 | i
CC(Sc1nnnn1C1CC1)C(=O)c1c[nH]c2ccccc12 (stereo not given) | i
CN(CC(=O)NC(C)(C)C)C(=O)CCl | i
Cc1cc(C(=O)N[C@H](C)c2onc(-c3cccnc3)c2C(=O)O)nn1C | i
COC(=O)CNC(=O)c1nc(-c2ccc(F)cc2)c2ccccn12 | 40µM*
CC(C)(C)c1nc(C(=O)NCCc2ccc(Cl)cc2)n2ccncc12 | 79µM*
COc1ccc(C(=O)N2CCC3(CC2)CC(=O)c2ccccc2O3)cc1 | 32µM*
Cc1cnc(C(=O)N2CCCN(C(=O)C3CC3)c3ccccc32)cn1 | i
COCCCNC(=O)N1CCCCCNC(=O)[C@@H]2CCCC[C@@H]21 | i
COCC(=O)N1CC[C@H]2COC(=O)N2c2cc(F)ccc2C1 | i
N#Cc1ccc(/C=N/Nc2ccccc2Cl)cc1 | i
COc1ccc(OC)c(S(=O)(=O)N2CCN(c3cc(N4CCCC4)nc(C)n3)CC2)c1 | i
COc1ncccc1-c1cc(C2=CCOCC2)c2cncn2c1 | 35µM*
O=c1c2nc(-c3ccsc3)ccc2ncn1Cc1ccccc1 | 40µM*
Cc1ccc(F)cc1-n1nc(-c2c(C)nc3scc(CC(=O)NCC(C)C)n3c2=O)cc1C | 28µM*
Cc1cc(Cn2cc3c4c(cccc42)[C@H](CC(C)C)N[C@H](C(=O)NCc2cncn2C)C3)no1 | i
Cc1nc2scc(CC(=O)NCCC(C)C)n2c(=O)c1-c1cc(C)n(-c2ccc(F)cc2)n1 | 28µM*
COc1ccc(-c2noc([C@@H]3CCCN3C(=O)Cc3ccccc3)n2)cc1OC | i
Cc1ccc(-n2nc(-c3c(C)nc4scc(CC(=O)Nc5ccc(F)cc5)n4c3=O)cc2C)cc1 | 28µM*
Cc1ccc(C(C)NC(=O)C2CCCO2)cc1 (stereo not given) | i
COc1ccc(CC(=O)N[C@H]2[C@H](O)[C@H](O)C[C@@H]2c2ccc(C(F)(F)F)nc2)cc1 | i
COc1ccc(NC(=O)Cn2ccc3ccc(Cl)cc32)c(OC)c1 | i
O=C(NCCNC(=O)c1cc2ccccc2[nH]1)C(=O)Nc1ccccc1 | i
SMILES | KDM5B inhibitor
O=C(N[C@@H]1CCC[C@@H]1C(=O)N1CCCCC1)c1ccncc1 | i
CCOc1ccc(CN2CCN(c3cc(C)nc(NC)n3)CC2CCO)cc1 (stereo not given) | i
Cc1ccc(CCC(=O)N2CC[C@@](O)(C3CCOCC3)[C@H](C)C2)cc1 | i
CC(C)N1CCN(C(=O)CCC2CCN(S(=O)(=O)c3ccccc3F)CC2)CC1 | i
CCCNC(=O)Cc1ccc(N(Cc2ccccc2)C(=O)c2ccco2)cc1 | i
COc1cc(NC(=O)C2c3ccccc3Oc3ccccc32)c(OC)cc1Cl | i
Cc1nc(CCNC(=O)C2CCC2)no1 | i
O=C(Nc1ccc(OCc2ccccc2)cc1)c1ccc[n+]([O-])c1 | i
Cc1ccccc1CNC(=O)c1cc2cn(C(C)C)cc2s1 | 18µM*
O=C(Nc1ccccc1)c1ccc(N2CC3CCC(C2)N3CC(F)(F)F)nn1 | i
CC(C)NC(=O)c1nc(-c2ccc([S+](C)(=O)[O-])cc2)c2ccccn12 | i
COc1ccc(-c2ccc3c(c2)C(=O)N2C[C@@H](NS(=O)(=O)c4ccc(F)cc4)C[C@H]2C(=O)N3)c(OC)c1 | 35µM*
Nc1cccc(OCCCc2ccccc2)c1 | i
Cc1cc(F)ccc1-c1[nH]nc2ncc(-c3cnn(C)c3)nc12 | i
CCNC(=O)O[C@@H]1CO[C@H]2[C@@H]1OC[C@@H]2NC(=O)c1ccccn1 | i
Cc1cc(C)c(CNC(=O)c2nc(-c3cccc(F)c3)cc3c2ccn3C)c(=O)[nH]1 | i
COCCN(C)C[C@@H]1CN(C(=O)c2ccc(-c3ccccc3)n2C)C[C@@H]1CO | i
COc1ccccc1N1CCN(C(=O)c2noc3c2CCc2sccc2-3)CC1 | i
Cc1ccc(Nc2nc3ccccc3nc2NS(=O)(=O)c2ccccc2)cc1F | i
C[C@]1(CO)[C@H]2Cc3sc(NC(=O)C4CCCCC4)nc3[C@@H](CC(=O)O)[C@]2(C)CC[C@H]1O | i
Cc1noc(C)c1S(=O)(=O)N1CCc2nn(C)c(=O)n2CC1 | i
CC(C)n1cc2cc(C(=O)NCc3cccnc3)sc2c1 | 25µM*
Cc1oc2cc(OCC(=O)N3CCC(C(N)=O)CC3)ccc2c(=O)c1Oc1ccccc1 | i
COCCNC(=O)[C@@H]1Cc2cn(Cc3ccccn3)c3cccc(c23)[C@H](CC(C)C)N1 | i
Cn1c(=O)c2c(nc(NCCc3ccccc3)n2Cc2ccccc2Cl)n(C)c1=O | i
SMILES | KDM5B inhibitor
CCOc1ccc(C(=O)NC2CCN(c3cc(-c4cccs4)[nH]n3)CC2)cc1OCC | i
CC1(c2ccccc2)N(Cc2ccccc2F)C(=O)OC12CCN(C(=O)c1cnccn1)CC2 (stereo not given) | i
N#Cc1ccc(CNCc2cc(Br)cs2)cc1 | i
CCCCN(C)C(=O)C1CCCN(c2ncnc3onc(C)c23)C1 (stereo not given) | i
Cc1cc(C[C@@H]2COC[C@@H]2NC(=O)c2ccc(S(N)(=O)=O)cc2)on1 | i
COc1cccc(NC(=O)c2ccc(-n3cnnn3)cc2)c1 | i
O=C1CC(c2noc(-c3ccccc3OC(F)(F)F)n2)CN1C1CCCCC1 (stereo not given) | i
CCn1cc(C(=O)N2CCC3(CC2)CN(c2ccncn2)CC3CO)cn1 (stereo not given) | i
CN1CCCC2(C1)CN(Cc1cccnc1)c1ccc(C(=O)Nc3ccc(F)cc3)cc12 (stereo not given) | i
CCc1noc(-c2ccn3c(CNC(=O)c4c(F)cccc4F)nnc3c2)n1 | i
COc1ccc(-c2cc(N3CCCC(NC(=O)c4ccc(OC)c(OC)c4)C3)n[nH]2)cc1 (stereo not given) | i
CN(C)C[C@@H]1CN(C)C[C@H]1NC(=O)c1ccccc1OC(F)(F)F | i
C[C@@H](NC(=O)C[C@@H]1c2nc(NC(=O)CC(C)(C)C)sc2C[C@@H]2[C@](C)(CO)[C@H](O)CC[C@]21C)c1ccccc1 | i
CC(C)Cn1cnc2c1c(=O)n(CC(=O)NCC(F)(F)F)c(=O)n2Cc1ccccc1 | i
CCC(C)NC(=O)Cn1nc(C)c2sc(-c3ccccc3)nc2c1=O (stereo not given) | 8.9µM*
O=C1CCCC2=C1C(c1ccc(Br)cc1)n1nnnc1N2 (stereo not given) | i
Cc1cc(C)cc(-n2ccnc(NCc3ccc(F)cc3)c2=O)c1 | i
Cc1cccc(CN(C(=O)c2ccco2)c2ccc(CC(=O)N(C)Cc3ccccc3)cc2)c1 | 28µM*
c1ccc(-c2ccc3ncc(Nc4ccncc4)n3n2)cc1 | i
COc1ccccc1-c1[nH]nc2ncc(C(=O)N3C[C@@H](C)O[C@@H](C)C3)nc12 | i
Fc1cccc(Cc2noc(-c3nc(-c4ccccc4)no3)n2)c1 | i
O=C(c1cccc(Br)c1)N(Cc1cccc2[nH]ccc12)C1CC1 | i
Cc1nc(N2CCC(C(=O)NCc3ccc4c(c3)OCO4)CC2)cc(C(F)(F)F)n1 | i
